In the supplement of paper PMC7411054:
Structures can show the parent of a compound that is named as a salt.

What was measured:
Conditions in all cases: treatment time: 24 h
A549-ACTB-RAB5A [1] = assay: lowest phenotypically active concentration; higher = less potent
Procedure, shortened: (§1)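 Fifteen gene-edited A549, HepG2 and WPMY1 reporter lines (BFP segmentation plus GFP and RFP/FusionRed markers) were treated at 0.3, 1, 3 or 9 µM for 24 h, four wells each, then imaged live. Live-cell features per well were normalised to DMSO control wells. Deviation required ≥3 of 4 wells beyond the 95th percentile of DMSO Euclidean distances, and reproducibility required median replicate Pearson correlation above the 95th percentile of non-replicates. Phenotypic activity needed both criteria.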

A549-GM130-SQSTM1 [2] = assay: as above
Procedure, shortened: as §1

A549-TUBA1B-RELA [3] = assay: as above
Procedure, shortened: as §1

HepG2-ACTB-RAB5A [4] = assay: as above
Procedure, shortened: as §1

A549-ACTB-RAB5A [5] = assay: phenotypically active (imaging signature differs from DMSO and reproducible) at any of 0.3-9 uM (binary (1 = active, 0 = inactive)); higher = active
Procedure, shortened: as §1

A549-CANX-COX4 = assay: as above
Procedure, shortened: as §1

A549-GM130-SQSTM1 [6] = assay: as above
Procedure, shortened: as §1

A549-TP53BP1-CLTA = assay: as above
Procedure, shortened: as §1

A549-TUBA1B-RELA [7] = assay: as above
Procedure, shortened: as §1

HepG2-ACTB-RAB5A [8] = assay: as above
Procedure, shortened: as §1

HepG2-CANX-COX4 = assay: as above
Procedure, shortened: as §1

HepG2-GM130-SQSTM1 = assay: as above
Procedure, shortened: as §1

HepG2-TP53BP1-CLTA = assay: as above
Procedure, shortened: as §1

HepG2-TUBA1B-RELA = assay: as above
Procedure, shortened: as §1

WPMY1-ACTB-RAB5A = assay: as above
Procedure, shortened: as §1

WPMY1-CANX-COX4 = assay: as above
Procedure, shortened: as §1

WPMY1-GM130-SQSTM1 [9] = assay: as above
Procedure, shortened: as §1

WPMY1-TP53BP1-CLTA = assay: as above
Procedure, shortened: as §1

WPMY1-TUBA1B-RELA = assay: as above
Procedure, shortened: as §1

WPMY1-GM130-SQSTM1 [10] = assay: lowest phenotypically active concentration; higher = less potent
Procedure, shortened: as §1

Structure (SMILES)	lowest phenotypically active concentration (A549-ACTB-RAB5A [1]) [µM]	lowest phenotypically active concentration (A549-GM130-SQSTM1 [2]) [µM]	lowest phenotypically active concentration (A549-TUBA1B-RELA [3]) [µM]	lowest phenotypically active concentration (HepG2-ACTB-RAB5A [4]) [µM]	phenotypically active (A549-ACTB-RAB5A [5])	phenotypically active (A549-CANX-COX4)	phenotypically active (A549-GM130-SQSTM1 [6])	phenotypically active (A549-TP53BP1-CLTA)	phenotypically active (A549-TUBA1B-RELA [7])	phenotypically active (HepG2-ACTB-RAB5A [8])	phenotypically active (HepG2-CANX-COX4)	phenotypically active (HepG2-GM130-SQSTM1)	phenotypically active (HepG2-TP53BP1-CLTA)	phenotypically active (HepG2-TUBA1B-RELA)	phenotypically active (WPMY1-ACTB-RAB5A)	phenotypically active (WPMY1-CANX-COX4)	phenotypically active (WPMY1-GM130-SQSTM1 [9])	phenotypically active (WPMY1-TP53BP1-CLTA)	phenotypically active (WPMY1-TUBA1B-RELA)	lowest phenotypically active concentration (WPMY1-GM130-SQSTM1 [10]) [µM]
N#C/C(=C/c1ccc(-c2cc(Cl)ccc2Cl)o1)C(=O)Nc1cccc2ncccc12	3	9	≤ 0.3	3	1 (active)	0 (inactive)	1 (active)	0 (inactive)	1 (active)	1 (active)	0 (inactive)	0 (inactive)	0 (inactive)	0 (inactive)	0 (inactive)	1 (active)	0 (inactive)	0 (inactive)	0 (inactive)	–
CCSc1ccc2c(c1)N(CCCN1CCN(C)CC1)c1ccccc1S2 [thiethylperazine]	3	3	3	9	1 (active)	0 (inactive)	1 (active)	0 (inactive)	1 (active)	1 (active)	0 (inactive)	1 (active)	0 (inactive)	1 (active)	1 (active)	1 (active)	1 (active)	1 (active)	1 (active)	9
NC(=O)C(c1ccccc1)(c1ccccc1)[C@@H]1CCN(CCc2ccc3c(c2)CCO3)C1 [darifenacin]	9	9	9	9	1 (active)	0 (inactive)	1 (active)	0 (inactive)	1 (active)	1 (active)	1 (active)	1 (active)	1 (active)	0 (inactive)	0 (inactive)	0 (inactive)	1 (active)	1 (active)	0 (inactive)	9
CC(CN(C)C)CN1c2ccccc2Sc2ccccc21.CC(CN(C)C)CN1c2ccccc2Sc2ccccc21 (stereo unspecified) [alimemazine]	9	9	9	9	1 (active)	0 (inactive)	1 (active)	0 (inactive)	1 (active)	1 (active)	0 (inactive)	1 (active)	1 (active)	1 (active)	1 (active)	0 (inactive)	1 (active)	0 (inactive)	1 (active)	≤ 0.3
CN(C)CCCN1c2ccccc2Sc2ccc(C(F)(F)F)cc21 [triflupromazine]	3	9	9	9	1 (active)	0 (inactive)	1 (active)	0 (inactive)	1 (active)	1 (active)	0 (inactive)	0 (inactive)	0 (inactive)	1 (active)	1 (active)	1 (active)	1 (active)	0 (inactive)	1 (active)	9
CCN(CCO)CCCC(C)Nc1ccnc2cc(Cl)ccc12 (stereo unspecified) [hydroxychloroquine]	9	9	9	–	1 (active)	0 (inactive)	1 (active)	0 (inactive)	1 (active)	0 (inactive)	0 (inactive)	1 (active)	0 (inactive)	1 (active)	1 (active)	1 (active)	1 (active)	0 (inactive)	1 (active)	9
CC1=C(/C=C/C(C)=C\C=C\C(C)=C\C(=O)O)C(C)(C)CCC1 [tretinoin]	3	3	3	1	1 (active)	0 (inactive)	1 (active)	0 (inactive)	1 (active)	1 (active)	1 (active)	1 (active)	0 (inactive)	0 (inactive)	1 (active)	1 (active)	1 (active)	1 (active)	1 (active)	≤ 0.3
COc1cc(NC(=O)c2cccc(-n3cc(NC(=O)Nc4cccc(C)c4)cn3)c2)cc(OC)c1OC	9	3	9	9	1 (active)	0 (inactive)	1 (active)	0 (inactive)	1 (active)	1 (active)	0 (inactive)	0 (inactive)	0 (inactive)	0 (inactive)	0 (inactive)	0 (inactive)	1 (active)	0 (inactive)	1 (active)	9
Fc1ccc([C@@H]2CCNC[C@H]2COc2ccc3c(c2)OCO3)cc1 [paroxetine]	3	3	3	9	1 (active)	0 (inactive)	1 (active)	0 (inactive)	1 (active)	1 (active)	0 (inactive)	1 (active)	1 (active)	1 (active)	1 (active)	1 (active)	1 (active)	1 (active)	1 (active)	9
O=C([C@@H](Cc1cccc(C(F)(F)F)c1)NS(=O)(=O)c1cc(F)c2c(c1)CCNC2)N1CCCC1 [(R)-PFI 2 hydrochloride]	9	9	9	–	1 (active)	0 (inactive)	1 (active)	0 (inactive)	1 (active)	0 (inactive)	0 (inactive)	0 (inactive)	0 (inactive)	0 (inactive)	0 (inactive)	0 (inactive)	0 (inactive)	0 (inactive)	0 (inactive)	–
Clc1ccc2c(c1)C(N1CCNCC1)=Nc1ccccc1O2 [amoxapine]	3	3	3	9	1 (active)	0 (inactive)	1 (active)	0 (inactive)	1 (active)	1 (active)	0 (inactive)	1 (active)	0 (inactive)	1 (active)	1 (active)	0 (inactive)	0 (inactive)	0 (inactive)	1 (active)	–
CN1C(=O)/C(=C2/Nc3ccccc3/C2=N/O)c2ccc(Br)cc21	≤ 0.3	≤ 0.3	≤ 0.3	≤ 0.3	1 (active)	0 (inactive)	1 (active)	0 (inactive)	1 (active)	1 (active)	1 (active)	0 (inactive)	0 (inactive)	0 (inactive)	1 (active)	1 (active)	1 (active)	0 (inactive)	0 (inactive)	≤ 0.3
CCCc1cc(C)n(C)c(=O)c1CN(C)C(=O)c1cc(-c2ccc(N3CCN(C(C)C)CC3)nc2)cc2c1cnn2C(C)C	3	3	3	9	1 (active)	0 (inactive)	1 (active)	0 (inactive)	1 (active)	1 (active)	0 (inactive)	1 (active)	1 (active)	0 (inactive)	1 (active)	1 (active)	1 (active)	1 (active)	1 (active)	3
Cc1cc(CS(=O)(=O)c2ccccc2)cc(OCc2ccc(CN3CCC[C@@H]3CO)cc2)c1 [PF 543 hydrochloride]	9	9	9	9	1 (active)	0 (inactive)	1 (active)	0 (inactive)	1 (active)	1 (active)	0 (inactive)	1 (active)	1 (active)	0 (inactive)	1 (active)	0 (inactive)	0 (inactive)	0 (inactive)	0 (inactive)	–
O=C1Cc2cc(CCN3CCN(c4nsc5ccccc45)CC3)c(Cl)cc2N1 [ziprasidone]	9	9	9	3	1 (active)	0 (inactive)	1 (active)	0 (inactive)	1 (active)	1 (active)	0 (inactive)	1 (active)	1 (active)	1 (active)	0 (inactive)	0 (inactive)	0 (inactive)	0 (inactive)	0 (inactive)	–
CCOC(=O)c1c(CSc2ccccc2)n(C)c2cc(Br)c(O)c(CN(C)C)c12 [arbidol]	9	9	9	9	1 (active)	0 (inactive)	1 (active)	0 (inactive)	1 (active)	1 (active)	1 (active)	1 (active)	1 (active)	1 (active)	0 (inactive)	0 (inactive)	1 (active)	0 (inactive)	0 (inactive)	9
CCCCCCCCCCCCC/C=C/[C@@H](O)[C@H](CO)N(C)C [N,N-Dimethylsphingosine]	3	1	3	3	1 (active)	0 (inactive)	1 (active)	0 (inactive)	1 (active)	1 (active)	1 (active)	1 (active)	1 (active)	1 (active)	1 (active)	1 (active)	1 (active)	1 (active)	1 (active)	3
CN(C)CC(O)Cn1c2ccc(Br)cc2c2cc(Br)ccc21 (stereo unspecified) [Wiskostatin]	3	1	1	3	1 (active)	0 (inactive)	1 (active)	0 (inactive)	1 (active)	1 (active)	1 (active)	1 (active)	1 (active)	1 (active)	1 (active)	1 (active)	1 (active)	1 (active)	1 (active)	3
O=C(NCCN1CCC(n2c(=O)[nH]c3ccccc32)CC1)c1cc2cc(F)ccc2[nH]1	9	9	3	9	1 (active)	0 (inactive)	1 (active)	0 (inactive)	1 (active)	1 (active)	1 (active)	1 (active)	1 (active)	1 (active)	1 (active)	1 (active)	1 (active)	1 (active)	1 (active)	9
COCCCC/C(=N/OCCN)c1ccc(C(F)(F)F)cc1 [fluvoxamine]	9	9	9	–	1 (active)	0 (inactive)	1 (active)	0 (inactive)	1 (active)	0 (inactive)	0 (inactive)	0 (inactive)	1 (active)	1 (active)	1 (active)	0 (inactive)	0 (inactive)	0 (inactive)	0 (inactive)	–
